Compound activity as filed in PubChem.
A selection: hits, their analogues and other compounds. The true share with any hit is near 4.2%.
SW480 rereplic: DNA re-replication induction in SW480 cells; SW480 DNA re-replication, Hoechst DNA content imaging, 48 h; Potency, µM (highest dose often 46.1 µM), hits mostly activators; 1.8% of 340,000 active; AID 624297; note: nearly all actives have a fitted effect of over 55% in size
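Per well, 250 cells were exposed to pinned compound for 48 hr. Nuclear DNA was visualised with Hoechst (40 min, 37 C) and total object intensity recorded by fluorescence scanning.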
MCF10A rereplic: DNA re-replication induction in MCF 10a cells; MCF 10A DNA re-replication, Hoechst nuclear intensity, 48 h; 2.9% of 350,000 active; Potency, µM (top dose mostly 46.1 µM), actives largely listed as activators; note: nearly all actives have a fitted effect of over 50% in size
Integrin act MD: activators of alpha7 integrin expression for muscular dystrophy; alpha7betagal myoblasts, beta-gal FDG fluorescence, 48 h; Potency, µM (titrated, usually from 38.3 µM), most hits filed as activators; 0.064% of 350,000 active; note: nearly all actives have a fitted effect of over 60% in size
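Alpha7betagal+/- myoblasts (passage 13) were plated 16-24 hr, then exposed to compounds (1:260 dilution of DMSO stock) for 48 hours at 37C. After MPER lysis, β-galactosidase reporter activity was read as FDG fluorescence (ex 480/em 540) after 30 minutes.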
Mito fusion yeast: inhibitors of mitochondrial division or activators of mitochondrial fusion. S. cerevisiae fusion-defective mutant growth rescue, CellTiterGlo 48 h. Potency, µM (titrated, usually from 46.1 µM), hits mostly activators. 0.23% of 320,000 active; note: nearly all actives have a fitted effect of over 45% in size
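Read-out: ATP-based luminescence (CellTiterGlo, 10 min ambient) reporting growth of fusion-defective ts yeast after 48 hours at 37C on glycerol/ethanol YPEG medium in the presence of compound.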
A-T KAP1 phos: candidate therapy for ataxia-telangiectasia; F2112 A-T fibroblasts, KAP-1 phosphorylation AlphaLISA; neocarzinostatin DNA damage 30 min before lysis; Potency, µM (doses to about 57.5 µM), hits mostly activators; AID 485349; 0.19% of 320,000 active; note: nearly all actives have a fitted effect of over 45% in size
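ATM-like activity read as KAP-1 phosphorylation via AlphaLISA donor/acceptor antibody pairs after lysis and 6 hr at 25C. Cells were ATM-null patient fibroblasts (F2112, hTERT), dosed 60 min, then exposed to the DSB inducer NCS for 30 min.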
Numbers stand for hits; [ ] = dose if it differs, or a comment. Calls come from the whole dose curve; as a rule, active = well fitted activation curve with a large enough effect; inconclusive = small, poorly fitted or top-dose-only effect; inactive = no such curve, though single readings can be large or run the other way.

COc1ccc2cc(CN(CC3CCCO3)C(=O)Nc3ccccc3OC)c(=O)[nH]c2c1 (stereo not drawn) was read as SW480 rereplic 15µM, MCF10A rereplic 18µM, Integrin act MD inactive, Mito fusion yeast inactive and A-T KAP1 phos inactive.
`CCOc1ccccc1N(CC(=O)Nc1ccccc1Br)S(=O)(=O)c1ccccc1` gave Integrin act MD inactive.
COc1cccc2nc3c(C(=O)NCCN(C)C)cccc3cc12 was read as SW480 rereplic 9.2µM, MCF10A rereplic inactive and Integrin act MD inactive.
For CC(C)NCC(O)COc1cccc2ccccc12 (stereo not drawn) the results were SW480 rereplic inactive, MCF10A rereplic inactive, Mito fusion yeast inactive and A-T KAP1 phos inactive.
For CSc1nnc(-c2sc3cc(C(F)(F)F)cnc3c2-c2ccccc2)n1C the results were SW480 rereplic inactive, MCF10A rereplic 4.6µM, Integrin act MD inactive, Mito fusion yeast inactive and A-T KAP1 phos inactive.
For O=C(CCl)N1N=C(c2ccco2)CC1c1cccs1 (stereo not drawn) the results were SW480 rereplic 3.3µM, MCF10A rereplic 21µM, Integrin act MD inactive, Mito fusion yeast inactive and A-T KAP1 phos inactive.
Screening CCOC(=O)c1sc2ncn(CC(=O)N(CC)CC)c(=O)c2c1C returned SW480 rereplic inconclusive, MCF10A rereplic 14.6µM, Integrin act MD inactive, Mito fusion yeast inactive and A-T KAP1 phos inactive.
`CCN(CC)P(=O)(Nc1cccc(C(F)(F)F)c1)c1ccc(N(C)C)cc1NC(=O)c1ccco1` (stereo not drawn) gave SW480 rereplic inactive, MCF10A rereplic 0.82µM, Integrin act MD inactive, Mito fusion yeast inactive and A-T KAP1 phos inactive.
`Cc1ccc(C)c(N2CCN(C(=O)c3ccc(CS(=O)Cc4ccc(Cl)cc4)o3)CC2)c1` (stereo not drawn) gave SW480 rereplic 16µM, MCF10A rereplic inconclusive, Integrin act MD inactive, Mito fusion yeast inactive and A-T KAP1 phos inactive.
O=C(OCc1cn([C@H]2CN(C(=O)C3CCCCC3)[C@@H](c3ccccc3)C[C@@H]2O)nn1)c1ccccc1 was read as Integrin act MD inactive.
`O=C(NCCS(=O)c1ccc(Cl)cc1)c1cccc(Cl)c1` (stereo not drawn) gave SW480 rereplic inactive, MCF10A rereplic inactive, Integrin act MD inactive, Mito fusion yeast inactive and A-T KAP1 phos inactive.
For COc1ccc2c(C#N)c3ccccn3c2c1 the results were SW480 rereplic inconclusive, MCF10A rereplic 23µM, Integrin act MD inactive, Mito fusion yeast inactive and A-T KAP1 phos inactive.
Screening OC(c1ccccc1)C(NCc1ccccc1)c1ccccc1 (stereo not drawn) returned Integrin act MD inactive.
CCc1cc(C(=O)N/N=C/c2ccc(OC)cc2)c2ccccc2n1 was read as SW480 rereplic inconclusive, MCF10A rereplic 16µM, Integrin act MD inactive, Mito fusion yeast inactive and A-T KAP1 phos inactive.
`COc1ccc(-c2sc3cc4c(cc3c2C#CCO)OCO4)cc1` gave SW480 rereplic inconclusive, MCF10A rereplic inconclusive, Integrin act MD inactive, Mito fusion yeast inactive and A-T KAP1 phos inactive.
For Cc1nn(CC(=O)Nc2ccc3c(c2)CCC3)c(C)c1[N+](=O)[O-] the results were SW480 rereplic inactive, MCF10A rereplic inactive, Integrin act MD inactive, Mito fusion yeast inactive and A-T KAP1 phos inactive.
CC(C)CN(C(=O)COC(=O)C12CC3CC(CC(C3)C1)C2)c1c(N)n(Cc2ccccc2)c(=O)[nH]c1=O was read as SW480 rereplic 4.1µM, MCF10A rereplic inactive, Integrin act MD inactive, Mito fusion yeast inactive and A-T KAP1 phos inactive.
`Cc1ccc(S(=O)(=O)C2CS(=O)(=O)CC2O)cc1` (stereo not drawn) gave SW480 rereplic inactive, MCF10A rereplic inactive, Integrin act MD inactive, Mito fusion yeast inactive and A-T KAP1 phos inactive.
`Cc1cc(-n2c(SCC(=O)Nc3ccc(Br)cc3)nc3n[nH]c(C)c3c2=N)ccc1Cl` gave SW480 rereplic 18µM, MCF10A rereplic 3.3µM, Integrin act MD inactive, Mito fusion yeast inactive and A-T KAP1 phos inactive.
Screening Cc1cc(Cl)ccc1Oc1ccc(C(N)=O)cc1[N+](=O)[O-] returned SW480 rereplic inactive, MCF10A rereplic inconclusive, Integrin act MD inactive, Mito fusion yeast inactive and A-T KAP1 phos inactive.
For Cc1cccc(C)c1NC(=O)COC(=O)c1cc(-c2cccnc2)nc2ccccc12 the results were SW480 rereplic inactive, MCF10A rereplic 11.6µM, Integrin act MD inactive, Mito fusion yeast inactive and A-T KAP1 phos inactive.
Screening O=C(/C=C/c1ccccc1)Nc1ccc(Br)cn1 returned SW480 rereplic 5.8µM, MCF10A rereplic 2.1µM, Integrin act MD inactive, Mito fusion yeast inactive and A-T KAP1 phos inactive.
For CCCCNC(=S)Nc1cccc(S(=O)(=O)NC2=NCCC2)c1 the results were SW480 rereplic inactive, MCF10A rereplic inactive, Integrin act MD inactive, Mito fusion yeast inactive and A-T KAP1 phos inactive.
`N=C1C(c2ccccc2)=C(O)CN1c1ccccc1` gave SW480 rereplic inactive, MCF10A rereplic inactive, Integrin act MD inactive, Mito fusion yeast inactive and A-T KAP1 phos inactive.
COc1ccc(C(=O)CSC2=NS(=O)(=O)c3cc(Cl)ccc3N2)cc1 was read as SW480 rereplic inactive, MCF10A rereplic inactive, Integrin act MD inactive, Mito fusion yeast inactive and A-T KAP1 phos inactive.
CC(C)COc1cccc(-c2cc(C(=O)N/N=C/c3ccncc3)c3ccccc3n2)c1 was read as SW480 rereplic inactive, MCF10A rereplic 18µM, Integrin act MD inactive, Mito fusion yeast inactive and A-T KAP1 phos inactive.
Screening O=C(CNC(=S)N(Cc1ccccc1)Cc1ccccc1F)NCc1ccc(Cl)cc1 returned SW480 rereplic inactive, MCF10A rereplic 23µM, Integrin act MD inactive, Mito fusion yeast inactive and A-T KAP1 phos inactive.
`O=C(O)c1ccc(N/N=C/c2cn(Cc3ccccc3F)c3ccccc23)cc1` gave SW480 rereplic inconclusive, MCF10A rereplic 21µM, Integrin act MD inactive, Mito fusion yeast inactive and A-T KAP1 phos inactive.
COc1cc(/C=C2/CCC/C(=C\c3cc(O)c(OC)c(Cl)c3)C2=O)cc(Cl)c1O was read as SW480 rereplic 6.5µM, MCF10A rereplic 2.1µM, Integrin act MD inactive, Mito fusion yeast inactive and A-T KAP1 phos inactive.
`Fc1ccc(-c2cn3cc(C(F)(F)F)cc(Cl)c3n2)cc1` gave SW480 rereplic inconclusive, MCF10A rereplic inconclusive, Integrin act MD inactive, Mito fusion yeast inactive and A-T KAP1 phos inactive.
For CC(C)Cn1cnc2c(SCCc3ccccc3)nc(N)nc21 the results were SW480 rereplic inactive, MCF10A rereplic inconclusive and Integrin act MD inactive.
